MbtI inh: inhibitors of Mycobacterium tuberculosis siderophore enzyme MbtI; P9WFX0; purified MbtI enzyme, fluorescence intensity read-out; inhibition, % (concentration not given with the values); hit rate 0.89% among 100,000; in the data active = inhibition mostly above about 56%, no sharp cut-off; inactive = mostly below about 77%
Polio RdRp inh: poliovirus RNA polymerase inhibition; hit rate 0.66% among 150,000; % elongation, % (compound at 16.7 µg/mL); P03300; poliovirus polymerase elongation, fluorescence polarization; active compounds read low; in the data active = % elongation below about 90%
AID504770: E. coli YBA685 growth inhibition, screen for V. cholerae RctB inhibitors; z-score (no concentration beside the values); AID 504770; hit rate 0.27% among 130,000; E. coli YBA685 rctB-dependent plasmid, OD600 growth, 3 h; active compounds read low; in the data active = z-score below about -2, passing the limit was not always enough
Mtb MenB inh: Mtb MenB enzyme inhibition; AID 540299; P9WNP5; MenB enzyme assay, absorbance read-out; hit rate 0.43% among 100,000; inhibition, % (concentration not given with the values); in the data active = inhibition above about 21%, passing the limit was not always enough
Target sequence (P9WNP5 whole entry, looked up): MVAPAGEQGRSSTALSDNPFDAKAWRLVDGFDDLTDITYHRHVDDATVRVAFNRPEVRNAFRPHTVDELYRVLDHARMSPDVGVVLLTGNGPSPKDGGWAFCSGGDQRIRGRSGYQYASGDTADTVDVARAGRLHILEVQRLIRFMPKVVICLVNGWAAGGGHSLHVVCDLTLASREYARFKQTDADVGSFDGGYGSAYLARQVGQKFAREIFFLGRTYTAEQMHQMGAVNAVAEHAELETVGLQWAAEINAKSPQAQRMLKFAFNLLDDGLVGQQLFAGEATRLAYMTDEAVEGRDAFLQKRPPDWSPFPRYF
* marks the source's active call; other numbers are inactive results; . = no result shown; ! = not confirmed by another sample. Compounds with a hit are over-represented: about 1.4% of the library has one in this group of screens.

SMILES	MbtI inh	Polio RdRp inh	AID504770	Mtb MenB inh
CCCC(C(=O)NC1CCCC1)N(C(=O)Cn1nnc(-c2ccc(C)o2)n1)c1ccccc1 (stereo not drawn)	-26	105	-0.55	-37
CC(=C1C(=O)c2ccccc2C1=O)N1CCc2ccccc2C1	13	89*	-1.1	-65
C[C@H]1COc2c(N3CCN(C)CC3)c(F)cc3c(=O)c(C(=O)O)cn1c23	-51	102	-4.4*	-7
O=C(O)c1cc(=O)c2ccccc2[nH]1	31	99	1.4	15
Cn1c(N)c(C#N)c2c(c1=S)CCCC2	24	88*	-2.8*	-45
Nc1nc(=Nc2ccccc2)ss1	.	95	-4.2*	-94
O=C(CSc1nc2ccccc2s1)NNc1ncnc2c1cnn2Cc1ccccc1	56*	100	1.7	6
CCN(CCCNC(=O)c1cc2c(=O)[nH]c3ccc(C)cc3c2s1)Cc1ccccc1	.	87*	.	.
CC(=O)Nc1ccc(-c2cn3cccc(C)c3n2)cc1	109	105	-0.25	-10
S=C(Nc1ccc(Cl)cc1)NN1CCOCC1	-7	105	2	-18
Cc1cc(N2CCCC2)ccc1/C=C/C1=CCN(C)CC1	89	64*	1.2	11
Brc1ccc(C2=Nn3c(Cn4nnc5ccccc54)nnc3SC2)cc1	68*	69*	0.25	-5
CN(C)CCN(Cc1ccccc1)Cc1ccsc1	.	97	-0.05	-1
O=C(N/N=C1/C(=O)c2cccc3cccc1c23)c1ccncc1	3	89*	0.3	-32
O=C(CCc1ccccc1)Nc1cccc(NC(=O)CCc2ccccc2)n1	.	96	-0.1	-36
CN(CC(=O)O)S(=O)(=O)c1ccc(Br)cc1	.	98	-0.05	-12
COC(=O)c1c(NC(=S)Nn2cnnc2)sc2c1CCC(C)C2 (stereo not drawn)	85*	99	-0.2	-15
O=[n+]1c2c(n([O-])c3ccccc31)CCC2	14	100	-3.3*	5
CC(OC(=O)Cn1ccc(=O)[nH]c1=O)c1ccccc1Cl (stereo not drawn)	7	111	3.2	-18
Cc1ccc(N2C(=O)/C(=C\c3ccc4c(c3)OCO4)N=C2SCC#N)cc1	5	114	2.5	6
COc1ccccc1N=c1scc(-c2ccco2)n1/N=C/c1ccco1	13	104	-0.25	-60
CN(C)CCOC(=O)COc1ccc(Cl)cc1	-11	99	-0.3	68*!
Cc1cc(N)cc2[nH]c(-c3ccc(N)cc3)nc12	.	66*	0.8	-7
CCOc1ccc(-c2c(=O)n(O)c3ccccc3[n+]2[O-])cc1	87*	99	1.9	-142
O=C1c2ccccc2C(=O)N1CCSC1=NN2CCS(=O)(=O)N=C2S1	29	84*	1.7	1
SMILES	MbtI inh	Polio RdRp inh	AID504770	Mtb MenB inh
Cc1cc(SCC(=O)Nc2ccccc2)c2ccccc2n1	.	89*	-0.05	-31
CN(C)S(=O)(=O)c1ccc2c(c1)oc(=O)n2C	5	105	1.6	27*
O=P1(c2ccccc2O)COc2ccccc2OC1	-13	101	-0.65	-20
CNC(=O)c1c(C)[nH]c(=S)c(C#N)c1-c1ccco1	99*	103	1.5	-26
Cc1ccc2nc(NCc3ccccc3)[nH]c2c1	-11	102	-2.2*	4
NC1=NC(=Nc2ccccc2)c2ccccc21	3	100	0	.
Cc1nnsc1C(=O)N1CCCN(c2nc3ccc(Cl)cc3s2)CC1	.	.	-0.45	.
O=C(CN1C(=O)CSc2ccc(C(F)(F)F)cc21)Nc1cccc(C(F)(F)F)c1	-3	110	1.5	-18
S=c1[nH]nc(-c2ccncc2)n1C1CC1	60*	.	1.4	9
Cn1c(=N)n(CC(N)=O)c2ccccc21	3	.	2	.
CC1CCc2nc(SC3CC(=O)C4OCC3O4)nc(C(F)(F)F)c2C1 (stereo not drawn)	.	102	1.1	-5
O=C1NC(=O)C(C(c2ccccc2)c2ccccc2)C(=O)N1	1	99	1.1	32*
CN1CCN(S(=O)(=O)c2ccc(Br)cc2)CC1	.	101	-1.3	-1
O=C(/C=C/c1ccccc1)Oc1ccccc1	5	104	2.2	-11
NC(=S)NNc1ccc(Cl)c(Cl)c1	95*	95	-0.85	-15
CC(=O)Oc1ccc(-c2ccc(C(=O)O)cc2)cc1C	-10	103	-0.1	.
O=C1NC(=O)N(c2ccccc2)C(=O)/C1=C/C=C/c1ccco1	88*	101	-0.3	-180
O=C(O)CCC(=O)Nc1nc(-c2ccc3ccccc3c2)cs1	.	.	-0.55	.
O=C(O)/C=C/c1ccc(-c2ccccc2)o1	-109	100	-0.15	3
CCOC(=O)CN=C(c1ccccc1)c1ccccc1	.	101	-0.7	-2
Cc1c2cnn(-c3ccccc3)c(=O)c2c(C)n1CCCC(=O)Nc1cccc(F)c1	.	82*	.	.
S=c1sscc1-c1ccccc1	.	53*	0.45	-77
CCN(c1ccccc1)S(=O)(=O)c1ccc(Cl)cc1	-11	102	0.25	-53
Cc1ccc2c(c1)n([O-])c1c([n+]2=O)CCCC1	19	103	-0.75	-10
CN(C)C(=O)ONC(=O)Cc1ccccc1	.	.	-3.9*	.
SMILES	MbtI inh	Polio RdRp inh	AID504770	Mtb MenB inh
CCOc1ccccc1NC(=O)c1ccc(C(=O)Nc2ccccc2OCC)cc1	.	108	.	.
O=C(CSC1=NCCN1)C1COc2ccccc2O1 (stereo not drawn)	22	101	-0.85	84*
CC(C)(/C=N/N(Cc1ccccc1)c1ccccc1)CO	8	108	0.55	8
CC1=NN(c2ccccc2)C(=O)/C1=C/c1ccc(-c2ccccc2)o1	1	99	0.85	7
CC1=NN(c2ccccc2)C(=O)C1=C1SCCS1	11	102	-0.1	9
O=C(CC12CC3CC(CC(C3)C1)C2)NCC(=O)N1CCCC1	-14	86*	-1.2	-16
CCn1c(N)c(C(=O)NC)sc1=S	87*	97	-0.45	-21
COc1ccccc1N1CCN(C(=O)c2ccccc2C(F)(F)F)CC1	-9	100	-0.35	-5
CCSc1ccc(SC#N)s1	54	95	-5.2*	-76
O=C1Nc2ccccc2/C1=N\N1C(=O)/C(=C/c2ccccc2)N=C1c1ccccc1	.	88*	-1.1	-57
O=C1C2C3c4ccccc4C(c4ccccc43)C2C(=O)N1Cc1ccco1 (stereo not drawn)	-1	101	1.2	23*
CCOC(=O)c1nn(-c2ccc(OC)cc2)c(=O)c(C#N)c1C	-12	.	-0.75	.
Cc1ccc(/C=C/C2=CC(=C(C#N)C#N)CC(C)(C)C2)o1	15	151	-0.5	-36
COc1ccc(C(=O)OCC(=O)c2ccc3[nH]c(=O)[nH]c3c2)c(OC)c1	1	88*	-0.4	-17
Nc1nc(N)c2[nH]c(C3CCCCC3)nc2n1	79	79*	-1	-6
Cc1nn(-c2ccc(F)cc2)c(C)c1/C=C/C(=O)NC(C)(C)C	-7	100	-0.5	-15
O=c1c2c(-c3cccs3)csc2[nH]c(=S)n1-c1ccccc1	99*!	83*!	1.8	-43
Cc1cc(N2CCCCC2)nc2ccc(N3C(=O)CCC3=O)cc12	.	.	-0.1	.

Screening results from PubChem BioAssay.
